What all share (assay): PBM; 200 nM protein, PBS
Holding throughout (conditions): dsDNA, one strand shown

Assay [1] deals with HESX1 (Homo sapiens, UniProt Q9UBX0 95-180, R165K).
Assay [2] addresses SHOX (Homo sapiens, UniProt O15266 103-189).
The target in assay [3] is ALX4 (Homo sapiens, UniProt Q9H161 200-286, Q225E).
In assay [4] the target is HESX1 (Homo sapiens, UniProt Q9UBX0 95-180).
Assay [5] concerns the target MSX2 (Homo sapiens, UniProt P35548 130-214, R199I).
Assay [6] concerns the target ALX1 (Homo sapiens, UniProt Q15699 118-204, L144V).
For assay [7], the target named is ALX3 (Homo sapiens, UniProt O95076 139-225, N203Q).
Assay [8] deals with SHOX (Homo sapiens, UniProt O15266 103-189, R173C).
Assay [9] addresses ALX1 (Homo sapiens, UniProt Q15699 118-204, L144R).
The target of assay [10] is ALX3 (Homo sapiens, UniProt O95076 139-225).
For assay [11], the target named is PROP1 (Homo sapiens, UniProt O75360 56-141).
Assay [12] deals with HESX1 (Homo sapiens, UniProt Q9UBX0 95-180, R109Q).
Assay [13] concerns the target PROP1 (Homo sapiens, UniProt O75360 56-141, R99H).
Assay [14] addresses ALX3 (Homo sapiens, UniProt O95076 139-225, L168Q).
Assay [15] addresses HESX1 (Homo sapiens, UniProt Q9UBX0 95-180, P111T).
For assay [16], the target named is ALX3 (Homo sapiens, UniProt O95076 139-225, L168V).
In assay [17] the target is PROP1 (Homo sapiens, UniProt O75360 56-141, F88S).
In assay [18] the target is HESX1 (Homo sapiens, UniProt Q9UBX0 95-180, F115L).
In assay [19] the target is ALX1 (Homo sapiens, UniProt Q15699 118-204).
In assay [20] the target is ALX3 (Homo sapiens, UniProt O95076 139-225, N203S).
Sequence of ALX3 (Homo sapiens, UniProt O95076 139-225, N203S) (O95076 139-225 N203S): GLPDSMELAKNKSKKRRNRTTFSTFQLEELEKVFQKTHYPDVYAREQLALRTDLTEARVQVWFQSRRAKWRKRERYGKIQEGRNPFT

Sequence of SHOX (Homo sapiens, UniProt O15266 103-189, R173C) (O15266 103-189 R173C): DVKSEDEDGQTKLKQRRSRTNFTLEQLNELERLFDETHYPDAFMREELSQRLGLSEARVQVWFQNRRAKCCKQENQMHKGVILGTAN
Sequence of HESX1 (Homo sapiens, UniProt Q9UBX0 95-180, R165K) (Q9UBX0 95-180 R165K): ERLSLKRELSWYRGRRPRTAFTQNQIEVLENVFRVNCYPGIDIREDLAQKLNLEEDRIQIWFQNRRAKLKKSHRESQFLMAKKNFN
Sequence of ALX1 (Homo sapiens, UniProt Q15699 118-204, L144V) (Q15699 118-204 L144V): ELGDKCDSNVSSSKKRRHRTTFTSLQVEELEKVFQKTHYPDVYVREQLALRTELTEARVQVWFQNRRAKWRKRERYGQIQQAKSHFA
Sequence of ALX1 (Homo sapiens, UniProt Q15699 118-204) (Q15699 118-204): as the sequence (Q15699 118-204 L144V) above, with V27L counted along it
Sequence of HESX1 (Homo sapiens, UniProt Q9UBX0 95-180, F115L) (Q9UBX0 95-180 F115L): as the sequence (Q9UBX0 95-180 R165K) above, with F21L, K71R counted along it
Sequence of ALX3 (Homo sapiens, UniProt O95076 139-225, N203Q) (O95076 139-225 N203Q): as the sequence (O95076 139-225 N203S) above, with S65Q counted along it
Sequence of HESX1 (Homo sapiens, UniProt Q9UBX0 95-180) (Q9UBX0 95-180): as the sequence (Q9UBX0 95-180 R165K) above, with K71R counted along it
Sequence of PROP1 (Homo sapiens, UniProt O75360 56-141, F88S) (O75360 56-141 F88S): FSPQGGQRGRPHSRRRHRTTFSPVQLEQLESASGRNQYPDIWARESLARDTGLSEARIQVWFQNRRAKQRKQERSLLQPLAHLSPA
Sequence of ALX3 (Homo sapiens, UniProt O95076 139-225, L168Q) (O95076 139-225 L168Q): as the sequence (O95076 139-225 N203S) above, with L30Q, S65N counted along it
Sequence of SHOX (Homo sapiens, UniProt O15266 103-189) (O15266 103-189): as the sequence (O15266 103-189 R173C) above, with C71R counted along it
Sequence of HESX1 (Homo sapiens, UniProt Q9UBX0 95-180, R109Q) (Q9UBX0 95-180 R109Q): as the sequence (Q9UBX0 95-180 R165K) above, with R15Q, K71R counted along it
Sequence of MSX2 (P35548 130-214 R199I): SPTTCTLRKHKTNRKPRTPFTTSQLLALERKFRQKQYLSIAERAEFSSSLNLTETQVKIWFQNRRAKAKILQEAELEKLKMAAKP
Sequence of ALX3 (Homo sapiens, UniProt O95076 139-225, L168V) (O95076 139-225 L168V): as the sequence (O95076 139-225 N203S) above, with L30V, S65N counted along it
Sequence of PROP1 (Homo sapiens, UniProt O75360 56-141, R99H) (O75360 56-141 R99H): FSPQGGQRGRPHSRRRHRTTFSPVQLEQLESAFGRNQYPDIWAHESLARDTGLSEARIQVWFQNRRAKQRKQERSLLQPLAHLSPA
Sequence of ALX1 (Homo sapiens, UniProt Q15699 118-204, L144R) (Q15699 118-204 L144R): as the sequence (Q15699 118-204 L144V) above, with V27R counted along it
Sequence of ALX3 (Homo sapiens, UniProt O95076 139-225) (O95076 139-225): as the sequence (O95076 139-225 N203S) above, with S65N counted along it
Sequence of HESX1 (Homo sapiens, UniProt Q9UBX0 95-180, P111T) (Q9UBX0 95-180 P111T): as the sequence (Q9UBX0 95-180 R165K) above, with P17T, K71R counted along it
Sequence of ALX4 (Q9H161 200-286 Q225E): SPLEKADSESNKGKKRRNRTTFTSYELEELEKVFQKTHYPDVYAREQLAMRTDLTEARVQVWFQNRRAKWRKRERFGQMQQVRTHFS
Sequence of PROP1 (Homo sapiens, UniProt O75360 56-141) (O75360 56-141): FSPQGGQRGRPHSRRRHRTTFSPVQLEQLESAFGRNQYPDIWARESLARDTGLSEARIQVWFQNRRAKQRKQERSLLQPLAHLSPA

GGTAATTA: the binding signal in assay [1] is 13.1 upbm affinity estimate (log intensity, higher = more binding, comparable within an allelic series); in [2] it was 12.7 upbm affinity estimate (log intensity, higher = more binding, comparable within an allelic series); in assay [3], 13.9 upbm affinity estimate (log intensity, higher = more binding, comparable within an allelic series); in assay [4] it was 13.2 upbm affinity estimate (log intensity, higher = more binding, comparable within an allelic series); in [5], 13.3 upbm affinity estimate (log intensity, higher = more binding, comparable within an allelic series); in assay [6], 12.1 upbm affinity estimate (log intensity, higher = more binding, comparable within an allelic series). In addition, the binding signal was 8.47 upbm affinity estimate (log intensity, higher = more binding, comparable within an allelic series) in [7]; 10 upbm affinity estimate (log intensity, higher = more binding, comparable within an allelic series) in assay [8]; 11.8 upbm affinity estimate (log intensity, higher = more binding, comparable within an allelic series) in assay [9]; 12.8 upbm affinity estimate (log intensity, higher = more binding, comparable within an allelic series) in [10]; 11.9 upbm affinity estimate (log intensity, higher = more binding, comparable within an allelic series) in assay [11]; 9.54 upbm affinity estimate (log intensity, higher = more binding, comparable within an allelic series) in assay [12]. Moreover, the binding signal in [13] is 11.8 upbm affinity estimate (log intensity, higher = more binding, comparable within an allelic series); in [14], 11 upbm affinity estimate (log intensity, higher = more binding, comparable within an allelic series); in assay [15], 11.7 upbm affinity estimate (log intensity, higher = more binding, comparable within an allelic series); in assay [16] it was 10.7 upbm affinity estimate (log intensity, higher = more binding, comparable within an allelic series); in assay [17], 7.94 upbm affinity estimate (log intensity, higher = more binding, comparable within an allelic series); in assay [18], 8.04 upbm affinity estimate (log intensity, higher = more binding, comparable within an allelic series). The binding signal in assay [19] is 12.8 upbm affinity estimate (log intensity, higher = more binding, comparable within an allelic series); in [20], 8.62 upbm affinity estimate (log intensity, higher = more binding, comparable within an allelic series).
Take CTAATTAA: the binding signal in assay [1] was 13.8 upbm affinity estimate (log intensity, higher = more binding, comparable within an allelic series); in [2], 13.4 upbm affinity estimate (log intensity, higher = more binding, comparable within an allelic series); in [3] it was 14.4 upbm affinity estimate (log intensity, higher = more binding, comparable within an allelic series); in assay [4], 13.6 upbm affinity estimate (log intensity, higher = more binding, comparable within an allelic series); in assay [5], 13.3 upbm affinity estimate (log intensity, higher = more binding, comparable within an allelic series); in assay [6], 12.3 upbm affinity estimate (log intensity, higher = more binding, comparable within an allelic series). For the same sequence, the binding signal in assay [7] was 8.64 upbm affinity estimate (log intensity, higher = more binding, comparable within an allelic series); in assay [8], 11.1 upbm affinity estimate (log intensity, higher = more binding, comparable within an allelic series); in [9], 11.9 upbm affinity estimate (log intensity, higher = more binding, comparable within an allelic series); in assay [10] it was 12.9 upbm affinity estimate (log intensity, higher = more binding, comparable within an allelic series); in assay [11], 12.2 upbm affinity estimate (log intensity, higher = more binding, comparable within an allelic series); in assay [12], 11.2 upbm affinity estimate (log intensity, higher = more binding, comparable within an allelic series). In addition, the binding signal in [13] was 12.4 upbm affinity estimate (log intensity, higher = more binding, comparable within an allelic series); in assay [14], 11.6 upbm affinity estimate (log intensity, higher = more binding, comparable within an allelic series); in assay [15] it was 12.6 upbm affinity estimate (log intensity, higher = more binding, comparable within an allelic series); in [16], 11.4 upbm affinity estimate (log intensity, higher = more binding, comparable within an allelic series); in [17], 8.3 upbm affinity estimate (log intensity, higher = more binding, comparable within an allelic series); in assay [18], 8.61 upbm affinity estimate (log intensity, higher = more binding, comparable within an allelic series). Further, the binding signal in assay [19] is 12.9 upbm affinity estimate (log intensity, higher = more binding, comparable within an allelic series); in assay [20], 8.84 upbm affinity estimate (log intensity, higher = more binding, comparable within an allelic series).
TAATTAAA: the binding signal in assay [1] was 13.1 upbm affinity estimate (log intensity, higher = more binding, comparable within an allelic series); in assay [2], 12.8 upbm affinity estimate (log intensity, higher = more binding, comparable within an allelic series); in assay [3], 14.1 upbm affinity estimate (log intensity, higher = more binding, comparable within an allelic series); in assay [4], 13.1 upbm affinity estimate (log intensity, higher = more binding, comparable within an allelic series); in [5], 12.9 upbm affinity estimate (log intensity, higher = more binding, comparable within an allelic series); in [6], 11.9 upbm affinity estimate (log intensity, higher = more binding, comparable within an allelic series). For the same sequence, the binding signal is 8.59 upbm affinity estimate (log intensity, higher = more binding, comparable within an allelic series) in assay [7]; 10.6 upbm affinity estimate (log intensity, higher = more binding, comparable within an allelic series) in [8]; 11.6 upbm affinity estimate (log intensity, higher = more binding, comparable within an allelic series) in assay [9]; 12.8 upbm affinity estimate (log intensity, higher = more binding, comparable within an allelic series) in assay [10]; 11.9 upbm affinity estimate (log intensity, higher = more binding, comparable within an allelic series) in assay [11]; 10 upbm affinity estimate (log intensity, higher = more binding, comparable within an allelic series) in assay [12]. For the same sequence, the binding signal is 11.9 upbm affinity estimate (log intensity, higher = more binding, comparable within an allelic series) in assay [13]; 11.3 upbm affinity estimate (log intensity, higher = more binding, comparable within an allelic series) in assay [14]; 12.1 upbm affinity estimate (log intensity, higher = more binding, comparable within an allelic series) in assay [15]; 11.1 upbm affinity estimate (log intensity, higher = more binding, comparable within an allelic series) in assay [16]; 8.07 upbm affinity estimate (log intensity, higher = more binding, comparable within an allelic series) in assay [17]; 8.41 upbm affinity estimate (log intensity, higher = more binding, comparable within an allelic series) in assay [18]. Also, the binding signal was 12.6 upbm affinity estimate (log intensity, higher = more binding, comparable within an allelic series) in assay [19] and 8.72 upbm affinity estimate (log intensity, higher = more binding, comparable within an allelic series) in assay [20].
For GTTAATTA, the binding signal in assay [1] was 13.7 upbm affinity estimate (log intensity, higher = more binding, comparable within an allelic series); in [2], 13.1 upbm affinity estimate (log intensity, higher = more binding, comparable within an allelic series); in [3], 14.5 upbm affinity estimate (log intensity, higher = more binding, comparable within an allelic series); in [4], 13.6 upbm affinity estimate (log intensity, higher = more binding, comparable within an allelic series); in assay [5], 13.1 upbm affinity estimate (log intensity, higher = more binding, comparable within an allelic series); in assay [6] it was 12.3 upbm affinity estimate (log intensity, higher = more binding, comparable within an allelic series). The binding signal in assay [7] was 8.67 upbm affinity estimate (log intensity, higher = more binding, comparable within an allelic series); in [8] it was 10.7 upbm affinity estimate (log intensity, higher = more binding, comparable within an allelic series); in assay [9], 12 upbm affinity estimate (log intensity, higher = more binding, comparable within an allelic series); in [10], 13 upbm affinity estimate (log intensity, higher = more binding, comparable within an allelic series); in assay [11] it was 12.1 upbm affinity estimate (log intensity, higher = more binding, comparable within an allelic series); in assay [12], 10.5 upbm affinity estimate (log intensity, higher = more binding, comparable within an allelic series). Moreover, the binding signal in assay [13] is 12.1 upbm affinity estimate (log intensity, higher = more binding, comparable within an allelic series); in assay [14], 11.5 upbm affinity estimate (log intensity, higher = more binding, comparable within an allelic series); in assay [15] it was 12.3 upbm affinity estimate (log intensity, higher = more binding, comparable within an allelic series); in [16], 11.2 upbm affinity estimate (log intensity, higher = more binding, comparable within an allelic series); in assay [17] it was 8.2 upbm affinity estimate (log intensity, higher = more binding, comparable within an allelic series); in assay [18] it was 8.41 upbm affinity estimate (log intensity, higher = more binding, comparable within an allelic series). Also, the binding signal was 13 upbm affinity estimate (log intensity, higher = more binding, comparable within an allelic series) in [19] and 8.84 upbm affinity estimate (log intensity, higher = more binding, comparable within an allelic series) in assay [20].

Values taken from paper PMC11006913.
